This passage reports growth inhibition results from PubChem BioAssay (NCI).

The structures appear in SMILES notation. The panel holds about 79,000 compounds, 15% with a hit somewhere; the sample as a whole holds those more often. The source made the active and inactive calls. Cut-off read from the data, not from the text of the source: active = growth inhibition above about 70%; inactive = the rest.

A short description of this assay: NCI Yeast Anticancer Drug Screen. Data for the mec2-1 strain (AID 157). To be noted: S. cerevisiae mec2-1 strain, at 50.0 µM, stronger effect = higher value. An outline of the steps:
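Readout is yeast growth inhibition, normalised to vehicle-treated controls, in the mec2-1 strain exposed to compound.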
Regarding `O=C(COc1ccc(Cl)cc1)OCCO`, the growth inhibition was -5.75% (inactive).
As to `NC(=Nc1ccccc1)SCc1ccc([N+](=O)[O-])cc1`, the growth inhibition was 43% (inactive).
For the compound `N[C@@H]1CCCC[C@@H]1N.O=C([O-])CN(CP(=O)([O-])[O-])CP(=O)([O-])[O-].[Pt+2]`, the growth inhibition was 99.7% (active).
As for `C/C=C(\C)CC/C=C/CO[Si](C)(C)C(C)(C)C`, the growth inhibition is 8.7% (inactive).
On to `CCOC(=O)c1cnc2cc3cccccc3n2c1=O`, for which the growth inhibition is 42.5% (inactive).
The figure for `C(=N\NC1=NCCN1)/c1ccc(-c2cn3cc(/C=N/NC4=NCCN4)ccc3n2)cc1` is 97.8% (active); for `CC(CN(C)C)C(/C=C/c1ccc(F)cc1)=N\Nc1ccccc1` (stereo unspecified) it is 12.6% (inactive).
Turning to `O=C1C(Sc2ccc3ccccc3c2)=C(Sc2ccc3ccccc3c2)C(=O)c2ccccc21`, the growth inhibition was 99% (active).
In the case of `CC(O)c1cccnc1` (stereo unspecified), the growth inhibition was 49.6% (inactive).
`Cc1cccc2nc3nc(Cl)c(Cl)nc3n12`: the growth inhibition is 50.1% (inactive).
As for `CSc1cc2c(cc1N)Cc1cc(F)ccc1-2`, the growth inhibition is 98.2% (active).
Consider `CC(C)C1=CC23CCC4C(C)(C(=O)O)CCCC4(C)C2CC1c1c(O)ccc(O)c13` (stereo unspecified), for which the growth inhibition was 99.3% (active).
Turning to `C=CCNC(=S)N/N=C(\CCC)c1ccccn1`, the growth inhibition is 99.6% (active).
For `C#CC(C)(C)OC(C)=O`, the growth inhibition is 19.2% (inactive).
Consider `Cc1cc(N2C(=O)CSC2=S)c([N+](=O)[O-])cc1C`, for which the growth inhibition was 99.5% (active).
On to `Cc1[nH]c(=O)[nH]c(=O)c1CN(C)Cc1cc(Cl)cc(Cl)c1O`, for which the growth inhibition was 26.9% (inactive).
On to `CCCCC(CC)C(O)C(=O)O` (stereo unspecified), for which the growth inhibition was 45.7% (inactive).
For `CCOCCOc1ccc(OCCOCC)cc1`, the growth inhibition is -1.7% (inactive).
For `O=C(O)c1ccc(C(=O)c2ccccc2C(=O)O)cc1`, the growth inhibition is 99.7% (active).
For the compound `CCCCCCCCCCCCCCNC(=O)CCC(NC(=O)c1ccc(N(C)Cc2cnc3nc(N)nc(N)c3n2)cc1)C(=O)NCCCCCCCCCCCCCC` (stereo unspecified), the growth inhibition is 84.7% (active).
In the case of `C=C1C(=O)C23OC2C1CCC(=O)C1(C)CC[C@H](OC(C)=O)C(C)(C)[C@H]1CC3O` (stereo partly specified), the growth inhibition was 100% (active).
As to `CCCCCCCCCCC(NC(C)=O)(C(=O)OCC)C(=O)OCC`, the growth inhibition was 98% (active).
As to `ClC(Cl)(Cl)/C=C/c1cnc2ccccc2n1`, the growth inhibition is 5.95% (inactive).
Take `CCc1nc(N)nc(N)c1-c1ccc(N(C)Cc2ccccc2)c([N+](=O)[O-])c1`: the growth inhibition is 22.1% (inactive).
Take `O=C(COC(=O)C(c1ccccc1)c1ccccc1)c1ccc(Br)cc1`: the growth inhibition is 11% (inactive).
For the compound `OCCN1COc2cc3c(cc2C1)OCN(CCO)C3`, the growth inhibition was -4.9% (inactive).
